Measured values reported in the supplement of paper PMC6555819.

How the values were obtained:
Assay in all cases: PBM binding z-score (relative to random genomic background probes); higher = stronger binding; sequences stand for … in GC…GCGATTGACAGCGTAGAATGAAGG
[1] = tested on: FXR:RXRa (NR concentration 270 nM, RXRa partner concentration 90 nM)
How it was run: (§1)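 Each nuclear receptor dimer, without ligand, was incubated for 1 h on custom Agilent 4×180K protein-binding microarrays. Binding was detected with antibodies against each partner (one per run), and scanned fluorescence was regression-normalized. The binding z-scores are referenced to random human genomic background probes.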

[2] = tested on: LXRa:RXRa (NR concentration 270 nM, RXRa partner concentration 90 nM)
How it was run: as §1

[3] = tested on: LXRa homodimer (NR concentration 270 nM)
How it was run: as §1

[4] = tested on: LXRb:RXRa (NR concentration 270 nM, RXRa partner concentration 90 nM)
How it was run: as §1

[5] = tested on: LXRb homodimer (NR concentration 270 nM)
How it was run: as §1

[6] = tested on: PPARa:RXRa (NR concentration 270 nM, RXRa partner concentration 90 nM)
How it was run: as §1

[7] = tested on: PPARg:RXRa (NR concentration 180 nM, RXRa partner concentration 90 nM)
How it was run: as §1

[8] = tested on: PPARg:RXRa 270nM:90nM, anti-RXR (NR concentration 270 nM, RXRa partner concentration 90 nM)
How it was run: as §1

[9] = tested on: PPARg:RXRa 30nM:10nM, anti-RXR (NR concentration 30 nM, RXRa partner concentration 10 nM)
How it was run: as §1

[10] = tested on: PPARg:RXRa 90nM:30nM, anti-RXR (NR concentration 90 nM, RXRa partner concentration 30 nM)
How it was run: as §1

[11] = tested on: PPARg:RXRa DBDmut IVT, anti-RXR (DBD mutation: RXRa K156A/R161A, NR concentration 270 nM, RXRa partner concentration 90 nM)
How it was run: as §1

[12] = tested on: PPARg:RXRa IVT, anti-PPARg (NR concentration 270 nM, RXRa partner concentration 90 nM)
How it was run: as §1

[13] = tested on: PPARg DBDmut:RXRa IVT, anti-PPARg (DBD mutation: PPARg1 K132A/R137A, NR concentration 270 nM, RXRa partner concentration 90 nM)
How it was run: as §1

[14] = tested on: PPARg DBDmut IVT, anti-PPARg (DBD mutation: PPARg1 K132A/R137A, NR concentration 270 nM)
How it was run: as §1

[15] = tested on: PPARg homodimer (NR concentration 180 nM)
How it was run: as §1

[16] = tested on: PXR:RXRa (NR concentration 270 nM, RXRa partner concentration 90 nM)
How it was run: as §1

[17] = tested on: PXR homodimer (NR concentration 270 nM)
How it was run: as §1

[18] = tested on: RARa:RXR (NR concentration 270 nM, RXRa partner concentration 90 nM)
How it was run: as §1

[19] = tested on: RARa homodimer (NR concentration 270 nM)
How it was run: as §1

[20] = tested on: RARb:RXRa (NR concentration 270 nM, RXRa partner concentration 90 nM)
How it was run: as §1

Sequence | PBM binding z-score [1] | PBM binding z-score [2] | PBM binding z-score [3] | PBM binding z-score [4] | PBM binding z-score [5] | PBM binding z-score [6] | PBM binding z-score [7] | PBM binding z-score [8] | PBM binding z-score [9] | PBM binding z-score [10] | PBM binding z-score [11] | PBM binding z-score [12] | PBM binding z-score [13] | PBM binding z-score [14] | PBM binding z-score [15] | PBM binding z-score [16] | PBM binding z-score [17] | PBM binding z-score [18] | PBM binding z-score [19] | PBM binding z-score [20]
GGAACGAGGGCACAGTTGATAGCATCTGTCGACG | 0.318 | 0.136 | -0.684 | -0.053 | -0.903 | 1.95 | 3.25 | 3.63 | 1.56 | 3.28 | 3.74 | 3.92 | 0.579 | -0.629 | 0.434 | 0.227 | -0.335 | 0.367 | -0.231 | 2.02
CGAACGAGGACATGAGTTGATAGCAAATGCCGAT | 0.0885 | -0.189 | -0.104 | -0.698 | -0.657 | -0.417 | 0.982 | 0.127 | 0.435 | 0.242 | 0.314 | 0.0195 | 0.334 | -0.107 | 0.0836 | -0.249 | 0.0683 | -0.232 | 0.565 | 0.496
GCTTGTAGATCGAGGTTAAGAAAGACTAAGCTAA | 0.262 | 1.09 | -0.228 | 0.65 | -0.682 | 1.68 | -0.0308 | 0.648 | -0.204 | 0.479 | 0.155 | 0.569 | -0.125 | 0.233 | 0.235 | 0.519 | -0.12 | 1.03 | 0.293 | 0.634
ATACCAAGGTGCTCGTGAGGTCGTTGATACTAAC | 0.689 | 0.535 | 0.19 | 0.834 | -0.238 | 0.836 | 0.126 | -0.218 | -0.413 | -0.131 | -0.245 | 0.0535 | 0.246 | 0.215 | 0.541 | 2.27 | 0.582 | 1.85 | -0.377 | 0.57
CGTCCAAGGTCATAGGAGGTCGGTGAAGACAGAT | 7.17 | 6.22 | 1.31 | 4.11 | 0.234 | 5.36 | 4.31 | 4.86 | 1.6 | 3.35 | 2.55 | 3.51 | -0.173 | 0.224 | 2.9 | 6.03 | 1.77 | 4.4 | 0.95 | 4.89
TCTAGCAGGGCAGAGGGTCACTCAAGAGGTACGG | 1.06 | 1.06 | -0.469 | 1.04 | -0.996 | 2.51 | 2.06 | 3.48 | 2.03 | 3.63 | 1.26 | 1.9 | -0.31 | -0.497 | 1.22 | 1.7 | -0.546 | 2.42 | -0.749 | 2.61
CCTGCTGGGCCAAGGTCATTGATCAGTCAAAGCA | 3.6 | 3.06 | 0.626 | 2.99 | -0.84 | 3.64 | 1.23 | 2.56 | -0.0774 | 1.46 | 0.105 | 1.18 | -1.48 | -1.47 | 2.84 | 3.79 | 1.84 | 3.92 | -0.536 | 3.48
CGTCAAGGTTCAACTAAGGTAACGTAAAGCACGC | 5.26 | 4.66 | 1.12 | 2.96 | 0.335 | 4.18 | 2.49 | 2.73 | 0.464 | 1.82 | -0.0468 | 0.857 | -0.137 | -0.827 | 1.13 | 3.96 | 0.241 | 3.05 | 0.652 | 3.14
TAGCCTAGGTCATTCAGGGGCCAGTATAGAAAGC | 4.58 | 3.73 | 0.785 | 3.2 | 0.97 | 3.78 | 1.97 | 2.59 | 0.55 | 1.45 | 1.64 | 2.89 | -0.179 | 0.357 | 1.37 | 2.57 | -0.0401 | 2.74 | -0.372 | 3.79
GCATATAGGTAATACAAGGTGAAAGGCCGATTGT | 0.496 | 1.99 | 0.36 | 0.488 | -0.248 | 1.97 | 2.16 | 2.86 | 1.05 | 2.2 | 3.82 | 3.44 | 0.554 | 0.825 | 0.878 | 0.592 | 0.222 | 1.66 | 0.91 | 0.547
ATATGCAGGTTAAGGGTCATTCAGGTTGGTTCGC | 5.08 | 4.8 | 3.05 | 4.56 | 1.17 | 5.84 | 9.18 | 7.85 | 8.36 | 8.7 | 3.94 | 5.19 | 0.744 | 1.06 | 2.9 | 5.48 | 1.82 | 6.03 | 1.71 | 3.6
CCTACTGGTCCACGAAAGGTCATTGATTCAGTGA | 3.9 | 4.86 | 5.19 | 4.6 | 1.21 | 4.38 | 1.3 | 3.07 | 0.699 | 2.22 | 0.842 | 1.87 | 0.736 | -0.00763 | 4.11 | 5.53 | 3.24 | 5.86 | 2.86 | 3.95
ACAACGAGGGCACGCTGAGTTGATAGCAGAGTAG | 0.762 | 0.503 | -0.519 | 0.00813 | -0.476 | 1.58 | 1.65 | 1.19 | 0.248 | 0.944 | 3.61 | 3.13 | 0.767 | 0.323 | 0.345 | 1.22 | 0.145 | 0.573 | -0.791 | 2.63
AATACAGGGTCGTCGTAGGCCAGAGTACGCACAG | 2.12 | 1.97 | 0.0247 | 1.42 | 0.00201 | 2.91 | 1.93 | 1.36 | 0.194 | 0.808 | -0.0628 | 0.91 | 0.684 | 0.302 | 0.517 | 1.7 | 0.241 | 2.19 | 0.296 | 1.72
